From PubChem
Shown are actives, neighbours in structure and some others; about 3.8% of the full set was active somewhere.
HSF-1 act = increases HSF-1 driven luciferase reporter signal; NIH3T3-HGL HSF-1 luciferase reporter, MG132, 8 h; 100% = twice DMSO control signal; activation, % at 9 µM; hit rate 1.7% among 300,000;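 active = mean replicate activation of at least 50% with a set share of replicates each reaching 50%; inconclusive = only one of those two conditions met; inactive = mean below 50% and too few replicates reaching it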
esBAF inh = inhibitors of esBAF chromatin remodeling in mouse ES cells. Bmi1-luciferase knock-in reporter, 24 h; 100% = twice the neutral-well signal. reporter increase, % at 12.5 µM. hit rate 2% among 350,000; in the data active = activation above about 40%; inconclusive = no clear call, values can overlap the other calls;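 note: a rise in the Bmi1 reporter signal indicates esBAF inhibition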
MITF act = activators of MITF-driven TRPM1 promoter activity in SK-MEL-5 cells; SK-MEL-5 TRPM1-promoter luciferase, 24 h; % of positive control, neutral wells = 0; activation, % at 12.5 µM; hit rate 0.75% among 300,000; AID 588334;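 active = mean activation of at least 80% with every replicate also reaching 80%; inconclusive = mean reaches 80% but some replicate falls short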
HSF1 inhib = HSF1 inhibition. activity change, negative = inhibition, % at 7.5 µM (by protocol). AID 2098. NIH3T3-HGL HSE-luciferase, MG132-induced, luminescence 8 h; stronger effect = lower value. hit rate 0.77% among 300,000;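 active = more than half of replicate wells show activity change below -50%, luminescence cut by over half; inconclusive = some wells, but at most half, below -50%; inactive = no replicate well below -50%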;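 note: luciferase reports HSF-1 transcriptional activity via heat shock element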
Wnt bcat act = activates Wnt/beta-catenin signaling in a reporter cell assay. activator, plate reader. activation, % at 9.35 µM. hit rate 1.2% among 300,000. AID 743398; in the data active = activation above about 30%, passing the limit was not always enough; inconclusive = no clear call, values can overlap the other calls
A number is an active result; 0 = inactive; ? = inconclusive; - = no result given.

SMILES | HSF-1 act | esBAF inh | MITF act | HSF1 inhib | Wnt bcat act
CN(C)c1ccc(/C=N/c2cc(-c3ccccc3)nn2-c2ccccc2)cc1 | 0 | 62.1 | - | 0 | 0
Cc1ccc(C(=O)NC2CCCCC2)cc1 | 0 | 0 | 88 | 0 | 0
CC(C)NC(=O)Nc1ccc2c(c1)C(=O)N([C@H](C)CO)C[C@H](C)[C@@H](CN(C)S(=O)(=O)c1ccc(F)cc1)OCCCC[C@@H](C)O2 | - | 0 | - | - | -
O=C(N/N=C/c1ccc(C(F)(F)F)cc1)c1ccc(O)cc1 | 0 | 0 | 0 | 0 | 0
Cc1nc2c(-c3ccccc3)cnn2c(N)c1-c1ccccc1 | 0 | 0 | 0 | -87 | 0
COC(=O)c1ccc2c(c1)c(C#Cc1ccccc1)c(-c1ccccc1)n2C | - | 47 | 0 | - | 0
O=C(CN(CC1CCCO1)C(=O)CNS(=O)(=O)c1ccc(F)cc1)NC1CCCCC1 (configuration not stated) | 0 | 0 | - | 0 | 0
Cc1cccc(S(=O)(=O)N2CC[C@H]3[C@@H](CO)N(C)c4ccc(-c5cccc(C#N)c5)cc4[C@H]32)c1 | - | 0 | - | - | -
Cc1cc(=O)oc2cc(OCc3ccccc3)ccc12 | 58.0 | 0 | 0 | 0 | 0
COCCn1nnnc1CN1CCC(NC(=O)c2ccc(Br)cc2)CC1 | 0 | 0 | 0 | 0 | -
Cc1nc(SCC(=O)O)c2oc3ccccc3c2n1 | 0 | 0 | - | 0 | 0
C[C@@H]1CN([C@@H](C)CO)C(=O)c2cccc(NC(=O)NC3CCCCC3)c2O[C@H]1CN(C)C(=O)NC1CCCCC1 | - | 0 | - | - | -
CN(C(=O)COC(=O)c1ccc(Cl)cc1N)C1CCCCC1 | 59 | - | 0 | 0 | 0
Cn1cc(/C=N/n2cnc3sc4c(c3c2=O)CCCC4)c2ccccc21 | 0 | - | - | 0 | 0
C[C@H]1CN([C@@H](C)CO)C(=O)c2cc(NS(=O)(=O)c3ccccc3)ccc2O[C@H]1CN(C)S(=O)(=O)c1cccs1 | - | 0 | - | - | -
Cc1noc(C)c1S(=O)(=O)N(C)C[C@H]1Oc2ccc(NC(=O)NC(C)C)cc2CC(=O)N([C@@H](C)CO)C[C@@H]1C | - | 0 | - | - | -
Cn1cccc1C(=O)C(=O)Nc1ccc(F)c(F)c1 | 63 | 46 | 103 | 0 | 0
Cc1c(C(=O)NC(=S)NCC(C)C)oc2ccccc12 | 0 | - | 90 | 0 | 0
COc1ccc2c(c1OC)C(=O)N(c1ccc(C)cc1)C2 | 0 | 0 | - | 0 | 44.3
C[C@H]1CN([C@@H](C)CO)C(=O)Cc2cc(NC(=O)Cc3ccccc3)ccc2O[C@@H]1CN(C)C(=O)Nc1ccc(C(F)(F)F)cc1 | - | 0 | - | - | -
CN1C(=O)c2cc(NC(=O)Cc3ccccc3)ccc2OC[C@@H]2O[C@H](CC(=O)O)CC[C@@H]21 | - | 0 | - | - | -
CCCNC(=O)Nc1ccc2c(c1)C(=O)N(C)C[C@@H](OC)[C@@H](C)CN(C(=O)C1CCCCC1)[C@H](C)CO2 | - | 0 | - | - | -
O=c1c2ccccc2cnn1-c1ccc(Cl)cc1 | 0 | 0 | 0 | 0 | -
COc1cccc(NC(=O)c2cccc(C(=O)Nc3cccc(OC)c3)c2)c1 | 0 | 0 | - | 0 | 0
Cn1c(N=Nc2ccccc2)nc2ccccc21 | 0 | - | 0 | 0 | 0
SMILES | HSF-1 act | esBAF inh | MITF act | HSF1 inhib | Wnt bcat act
C=CCc1cccc(CNc2nc3ccccc3n2CC)c1O | 0 | 0 | 0 | 0 | -
N#C/C(=C\c1cn(Cc2cccc(F)c2)c2ccccc12)C(=O)NCc1ccco1 | 68 | - | 0 | 0 | 0
Cc1ccc2nc(-c3ccc(NC(=S)NCC(C)(C)CN(C)C)cc3)sc2c1 | - | 0 | 0 | - | 56
CN(C)C(=O)N1CCC(C(=O)NCc2ccc(F)cc2Cl)CC1 | 0 | 0 | 0 | -69 | -
CCc1nc2ccccc2n1Cc1ccc(OC)c(OC)c1 | 0 | 0 | 0 | 0 | 0
CCc1cc2c(=O)[nH]c(-c3ccccn3)nc2s1 | 215 | - | 0 | 0 | 34
CC1CC1C(=O)OCC(=O)Nc1ccc(N=Nc2ccccc2)cc1 (configuration not stated) | 0 | - | ? | 0 | 0
O=C(NCCNC(=O)Nc1ccc(Cl)cc1)Nc1ccc(Cl)cc1 | - | - | 0 | - | 0
CCN(CCNC(=O)C1CCN(S(=O)(=O)CC)CC1)c1ccccc1 | 0 | - | 0 | 0 | 0
Brc1ccc(-c2nnc(-c3ccccc3)c(N3CCSCC3)n2)cc1 | 125.9 | 0 | - | 0 | 0
O=S(=O)(NCCSc1nnnn1-c1ccccc1)c1cccs1 | 0 | 53 | 0 | 0 | 0
COc1ccc(NC(=O)C(Sc2nnc(-c3ccncc3)n2-c2ccccc2C)c2ccccc2)cc1Cl (configuration not stated) | 53 | - | 0 | 0 | 0
CCOC(=O)c1cccc(COC(=O)c2cccc(-c3nnc(-c4ccccc4)o3)c2)c1 | - | - | 0 | - | 55
CCc1ccc(OCc2ccc(C(=O)OC)o2)cc1 | 0 | ? | 88.8 | 0 | 30.6
CNC[C@H]1Oc2ccc(NC(=O)Nc3ccc(OC)cc3)cc2CC(=O)N([C@H](C)CO)C[C@H]1C | - | 0 | - | - | -
C[C@@H]1CN([C@@H](C)CO)S(=O)(=O)c2ccc(C#CC3(O)CCCC3)cc2O[C@@H]1CN(C)C(=O)c1ccncc1 | - | 0 | - | - | -
Cc1ccc(NC(=O)c2ccc(C(C)(C)C)cc2)cc1[N+](=O)[O-] | 0 | - | 121 | 0 | -
CCCCOc1cccc(C(=O)NNC(=S)NC2CCCCC2)c1 | 0 | 0 | 0 | 0 | -
CCCCN(C)CCNC(=O)c1cc2c(-c3ccccc3F)nn(C)c2s1 | 0 | 0 | 0 | -63.3 | 0
COc1ccc(-c2coc3cc(OC)cc(OC)c3c2=O)cc1 | 0 | 63 | 0 | 0 | 0
COc1ccc(OCC(=O)Nc2nc3ccccc3[nH]2)cc1 | 0 | 49 | 0 | 0 | -
COc1ccc(C(=O)Nn2c(SCC(=O)N3CCC(C)CC3)nc3ccccc3c2=O)cc1 | 0 | 0 | 0 | -66 | 0
CC1C/C(=C/c2cccs2)C(=O)/C(=C/c2cccs2)C1 (configuration not stated) | - | - | 0 | - | 0
O=C(CNC(=O)c1cccs1)OCC(=O)c1ccc(Cl)cc1 | 0 | 0 | 0 | 0 | 0
O=S(=O)(N[C@H]1CC[C@H](CCn2cc(C3(O)CCCC3)nn2)O[C@@H]1CO)c1ccc(F)cc1 | - | 0 | - | - | -
COc1ccc(NC(=O)c2cc3ccccc3oc2=O)c(OC)c1 | 0 | 47 | - | 0 | 0
C[C@H]1CN([C@@H](C)CO)C(=O)c2cccc(NS(=O)(=O)c3ccccc3)c2O[C@@H]1CN(C)Cc1ccc(C(=O)O)cc1 | - | 0 | - | - | -
COc1ccc(Nc2ncnc3c2c(C)c(C)n3CCO)cc1 | 0 | 0 | 0 | 0 | 41
O=C(NCCSCc1ccco1)Nc1cccc(Cl)c1 | 60 | 0 | 0 | 0 | -
CN1N=C2c3ccccc3CCC2C1c1ccc(F)cc1 (configuration not stated) | 0 | - | - | 0 | 0
